# Source: PubChem BioAssay (NCATS)
# Records with an inconclusive call do not appear. Active and inactive are the calls of the source. Unless noted, calls follow the shape of the full dose curve.
# Experiments:
# [1] = qHTS assay for small molecule agonists of retinoid X receptor alpha signaling (AID 588544); conditions: HEK293T RXRa-UAS-bla, beta-lactamase reporter, 18 h; 530 nm emission;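 as to activation: 0% = DMSO basal wells and 100% = reference agonist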
# [2] = biological target: Retinoic acid receptor RXR-alpha (Homo sapiens) (UniProt P19793); assay: as above; conditions: HEK293T RXRa-UAS-bla, beta-lactamase reporter, 18 h; series mostly up to 76.7 µM
# Sequence of Retinoic acid receptor RXR-alpha (Homo sapiens) (P19793 whole entry, looked up): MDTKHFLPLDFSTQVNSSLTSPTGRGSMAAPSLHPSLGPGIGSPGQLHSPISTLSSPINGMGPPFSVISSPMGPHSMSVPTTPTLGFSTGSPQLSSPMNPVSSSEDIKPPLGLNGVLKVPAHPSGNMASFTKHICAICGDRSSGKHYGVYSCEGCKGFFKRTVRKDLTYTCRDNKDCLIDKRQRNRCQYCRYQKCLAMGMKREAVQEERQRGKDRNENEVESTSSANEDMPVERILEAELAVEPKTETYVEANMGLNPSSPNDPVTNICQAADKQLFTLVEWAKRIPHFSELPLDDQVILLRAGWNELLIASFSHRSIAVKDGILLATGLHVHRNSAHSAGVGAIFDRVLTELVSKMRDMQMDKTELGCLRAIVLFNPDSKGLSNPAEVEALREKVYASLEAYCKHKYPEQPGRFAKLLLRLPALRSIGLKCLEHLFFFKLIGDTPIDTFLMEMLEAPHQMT
# [3] = biological target: Thyroid hormone receptor beta (Homo sapiens) (UniProt P10828); assay: qHTS assay for small molecule agonists of thyroid hormone receptor beta signaling (AID 588545); conditions: TR-UAS-bla GripTite HEK 293, beta-lactamase ratio, agonist mode, 18 h, percent of T3 response, DMSO as zero; series mostly up to 76.7 µM;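 also: 0% = DMSO only and 100% = 10 nM T3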
# Sequence of Thyroid hormone receptor beta (Homo sapiens) (P10828 whole entry, looked up): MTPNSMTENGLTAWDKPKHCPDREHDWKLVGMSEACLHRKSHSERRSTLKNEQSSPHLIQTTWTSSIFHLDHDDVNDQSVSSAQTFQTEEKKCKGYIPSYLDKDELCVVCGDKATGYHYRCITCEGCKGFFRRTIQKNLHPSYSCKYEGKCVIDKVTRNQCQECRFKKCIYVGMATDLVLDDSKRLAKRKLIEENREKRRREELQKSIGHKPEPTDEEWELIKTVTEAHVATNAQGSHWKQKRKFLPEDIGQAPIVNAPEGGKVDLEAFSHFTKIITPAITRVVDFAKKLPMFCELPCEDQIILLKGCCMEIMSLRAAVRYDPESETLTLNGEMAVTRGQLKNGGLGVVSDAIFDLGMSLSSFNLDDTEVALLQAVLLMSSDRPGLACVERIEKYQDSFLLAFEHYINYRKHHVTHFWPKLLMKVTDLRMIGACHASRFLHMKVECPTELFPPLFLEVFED
# Summary of the method: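 Efficacy and EC50 values derive from Hill fits of qHTS titration data, normalized to 10 nM T3 and DMSO-only wells. HEK 293 reporter cells were stimulated for 18 hrs at 37 C, with beta-lactamase activity measured by CCF4 fluorescence.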
# [4] = qHTS assay for small molecule antagonists of retinoid X receptor alpha signaling (AID 588546; active = well fitted inhibition curve with a large enough effect in the signal ratio, with a control signal flat, not every such curve was filed as active; the % refers to the signal ratio;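 also: cells stimulated with 9-cis-retinoic acid as agonist; % is scaled to controls: 0 for no effect and ±100 for the full control effect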); conditions: HEK293T RXRa-UAS-bla, beta-lactamase ratio, antagonist mode; measured here: W530 green channel, cytotoxicity proxy
# Summary of the method: (§1)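 Beta-lactamase reporter inhibition, read as CCF4 fluorescence ratio (ex 405, em 460/530 nm) after 2 h at RT. HEK293T UAS-bla cells, 2500/well, were stimulated with 9-cis-RA at 500 or 100 nM final alongside test compound for 18 h at 37 C.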
# [5] = biological target: Retinoic acid receptor RXR-alpha (Homo sapiens) (UniProt P19793); assay: as above; conditions: HEK293T RXRa-UAS-bla, beta-lactamase ratio, antagonist mode
# Summary of the method: as §1
# [6] = biological target: Voltage-gated inwardly rectifying potassium channel KCNH2 (Homo sapiens) (UniProt Q12809); assay: qHTS Assay for Small Molecule Inhibitors of the Human hERG Channel Activity (AID 588834; active = well fitted inhibition curve with a large enough effect;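 also: top concentration of the series differs between compounds; % is scaled to controls: 0 for no effect and ±100 for the full control effect; lower thallium flux fluorescence means stronger hERG block; nearly all actives have a fitted effect of over 50% in size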); conditions: U2OS BacMam hERG, FluxOR thallium flux fluorescence; series mostly up to 92.2 µM
# Sequence of Voltage-gated inwardly rectifying potassium channel KCNH2 (Homo sapiens) (Q12809 whole entry, looked up): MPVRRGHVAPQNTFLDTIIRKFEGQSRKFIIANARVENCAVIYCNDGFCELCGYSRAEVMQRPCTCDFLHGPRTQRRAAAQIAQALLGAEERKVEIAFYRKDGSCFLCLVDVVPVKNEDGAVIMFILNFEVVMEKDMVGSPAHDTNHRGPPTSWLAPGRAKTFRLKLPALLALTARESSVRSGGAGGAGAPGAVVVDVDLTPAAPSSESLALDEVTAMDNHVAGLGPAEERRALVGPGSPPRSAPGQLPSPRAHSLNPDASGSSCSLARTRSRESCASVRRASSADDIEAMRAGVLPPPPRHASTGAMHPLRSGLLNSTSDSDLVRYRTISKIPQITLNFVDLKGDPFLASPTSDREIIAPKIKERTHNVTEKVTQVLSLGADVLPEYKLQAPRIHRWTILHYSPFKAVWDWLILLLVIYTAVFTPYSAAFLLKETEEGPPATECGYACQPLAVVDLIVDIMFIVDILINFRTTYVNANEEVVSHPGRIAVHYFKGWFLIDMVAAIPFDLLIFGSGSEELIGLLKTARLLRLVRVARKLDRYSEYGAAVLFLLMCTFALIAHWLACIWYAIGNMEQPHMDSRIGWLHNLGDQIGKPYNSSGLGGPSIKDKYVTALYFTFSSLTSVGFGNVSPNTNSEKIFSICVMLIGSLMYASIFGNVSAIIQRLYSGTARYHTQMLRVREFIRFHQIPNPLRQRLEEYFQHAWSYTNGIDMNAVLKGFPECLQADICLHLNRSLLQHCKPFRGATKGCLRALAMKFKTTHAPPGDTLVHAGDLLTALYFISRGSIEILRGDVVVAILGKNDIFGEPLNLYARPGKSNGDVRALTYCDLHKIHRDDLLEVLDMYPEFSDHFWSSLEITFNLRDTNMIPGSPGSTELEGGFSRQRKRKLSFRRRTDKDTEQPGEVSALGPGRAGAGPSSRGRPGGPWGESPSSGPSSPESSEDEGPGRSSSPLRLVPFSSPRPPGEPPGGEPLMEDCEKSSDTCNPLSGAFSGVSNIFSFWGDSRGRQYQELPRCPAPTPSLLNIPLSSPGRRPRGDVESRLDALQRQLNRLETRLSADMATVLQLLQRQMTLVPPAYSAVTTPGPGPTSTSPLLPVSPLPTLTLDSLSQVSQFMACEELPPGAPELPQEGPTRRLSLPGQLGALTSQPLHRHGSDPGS
# Summary of the method: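 hERG-BacMam U2OS, 2000 cells/well; 0.7X FluxOR loading 1 hr RT dark; cpd ~10 min 37 °C; stim buffer; FDSS fluorescence 2 min @ 1 s; AC50 Hill fit.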
# [7] = qHTS assay for small molecule activators of the p53 signaling pathway (AID 651743; active = well fitted activation curve with a large enough effect in the signal ratio, not every such curve was filed as active; the % refers to the signal ratio; also: % of control where 0% means no effect); conditions: HCT-116 p53RE-bla, beta-lactamase FRET ratio, 16 h; stronger effect = higher value
# Summary of the method: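 Cell-based beta-lactamase reporter (p53 response elements, HCT-116 background). After a 5-hour preincubation, cells received compound for 16 hours at 37 C; substrate development ran 2 hours at room temperature.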
# [8] = biological target: Thyroid hormone receptor beta (Homo sapiens) (UniProt P10828); assay: qHTS assay for small molecule antagonists of thyroid hormone receptor beta signaling (AID 588547; active = well fitted inhibition curve with a large enough effect in the signal ratio, with a control signal flat, not every such curve was filed as active; the % refers to the signal ratio;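 also: cells stimulated with 0.4 nM T3 agonist during compound exposure; % is scaled to controls: 0 for no effect and ±100 for the full control effect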); conditions: TR-UAS-bla HEK293, beta-lactamase ratio, antagonist mode, 18 h
# Summary of the method: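 TR-UAS-bla GripTite HEK293 cells in 2% charcoal/dextran FBS medium were preincubated 4 h at 37 C, given compound (0.59 nM to 92 uM) plus 0.4 nM T3 (final) for 18 h, then CCF4 for 2 h at RT; Hill fit gave IC50.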
# [9] = qHTS assay for small molecule agonists of the antioxidant response element (ARE) signaling pathway (AID 651741; active = well fitted activation curve with a large enough effect in the signal ratio; the % refers to the signal ratio; also: % of control where 0% means no effect); conditions: HepG2 ARE-bla reporter, beta-lactamase FRET ratio, 16 h; series mostly up to 96 µM
# Summary of the method: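 Compounds in DMSO are pinned onto HepG2 ARE-bla cells (2,000/well) that were preincubated 5 h; plates stay 16 h at 37 C, then beta-lactamase activity is detected with LiveBLAzer B/G substrate by fluorescence.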
# [10] = qHTS assay for small molecule activators of the nuclear factor-kappa B (NF-kB) signaling pathway (AID 651749; active = well fitted activation curve with a large enough effect in the signal ratio; the % refers to the signal ratio; also: % of control where 0% means no effect); conditions: NF-kB-bla ME-180 cells, beta-lactamase FRET ratio, 16 h; stronger effect = higher value
# Summary of the method: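 Screening used 2,000 ME-180 reporter cells per well exposed to pinned compound (23 nL) or DMSO; after 16 hr at 37C, beta-lactamase expression under NF-kB control was assessed through FRET.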
Compound,max response [1] [%],outcome [2],outcome [3],max response [4] [%],max response [5],Potency [6],activation [7],activity change % (negative = inhibition) [8],Potency [9],activation [10]
O=Cc1ccc(C(=O)O)cc1,15.4,inactive,inactive,-11.2,34.5% (inactive),inactive,-2.17% (inactive),,,
CCC(C)(C)C(=O)O,-9.68,inactive,inactive,-3.08,6.62% (inactive),,0.0165% (inactive),-3.87% (inactive),inactive,-0.114% (inactive)
CN(C)CCCCl,-11.7,inactive,inactive,-4.19,,inactive,-1.08% (inactive),10.5% (inactive),inactive,
O=C(O)CNC(=O)c1ccc([N+](=O)[O-])cc1,0.246,inactive,inactive,-9.96,,inactive,-1.97% (inactive),4.89% (inactive),,0.89% (inactive)
CCOCCOCC,-9.35,inactive,inactive,-9.02,,inactive,0.0371% (inactive),12.3% (inactive),,
NCCCCCCN,1.96,inactive,inactive,-3.24,17.1% (inactive),inactive,,,,-0.106% (inactive)
CC(C)c1ccccc1,-7.95,inactive,inactive,7.79,6.96% (inactive),,0.723% (inactive),,inactive,-1.2% (inactive)
Nc1cccc2c(=O)[nH][nH]c(=O)c12,-4.82,inactive,inactive,-2.09,12.7% (inactive),inactive,-2.14% (inactive),,,0.176% (inactive)
Cc1ccc2cccnc2c1,5.51,inactive,inactive,6,,inactive,-4.94% (inactive),17% (inactive),inactive,
CC(C)CO,-16,inactive,inactive,-8.16,-7% (inactive),,,,,-1.15% (inactive)
CC/C=C/C#N,-6.67,inactive,inactive,-0.89,,inactive,-0.654% (inactive),3.84% (inactive),inactive,
NC=O,4.7,inactive,inactive,-9.34,,inactive,,21.1% (inactive),,-0.435% (inactive)
O=C1C=CCCC1,8.41,inactive,inactive,-1.74,,inactive,-3.28% (inactive),-3.89% (inactive),,-0.0951% (inactive)
O=[N+]([O-])c1ccccc1CCO,4.35,inactive,inactive,-5.47,,inactive,,2.13% (inactive),,-0.881% (inactive)
Cc1ccc(Br)cc1,5.91,inactive,inactive,1.18,,inactive,,-9.28% (inactive),inactive,
C=CC(=O)OCCCC,-9.05,inactive,inactive,3.81,,inactive,-0.944% (inactive),1.99% (inactive),inactive,
O=C(O)c1ccc(Cl)cc1Cl,-11.4,inactive,inactive,-6.82,,inactive,-4.73% (inactive),-8.73% (inactive),,
C=C(C)C(=O)OCCCCCCCCCC,-10.3,inactive,inactive,-7.57,,,,12.3% (inactive),,
Cc1ccccc1C(N)=O,-6.32,inactive,inactive,9.22,7.98% (inactive),,1.09% (inactive),,,1.42% (inactive)
O=Cc1ccccc1Cl,-11.2,inactive,inactive,3.56,,inactive,,5% (inactive),inactive,-1.13% (inactive)
CCOC(C)(C)C,-2.56,inactive,inactive,-1.08,,inactive,,-6.37% (inactive),inactive,
CC(=O)c1ccccn1,-4.17,inactive,inactive,-3.87,,inactive,-1.74% (inactive),-7.89% (inactive),inactive,-1.25% (inactive)
CC1CCC2CC1C2(C)C (configuration not stated),-0.475,inactive,inactive,8.6,,inactive,-0.467% (inactive),12.3% (inactive),inactive,-0.9% (inactive)
O=C(O)CCSSCCC(=O)O,1.51,inactive,inactive,-12,,inactive,,-3.23% (inactive),inactive,-1.14% (inactive)
Cc1ccc(C(C)(C)C)cc1,-4.76,inactive,inactive,-11.6,,inactive,-7.08% (inactive),14% (inactive),inactive,
CCCCCO,-7.88,inactive,inactive,-5.62,1.09% (inactive),inactive,0.0408% (inactive),,,-0.261% (inactive)
